Screening data: PubChem BioAssay, several laboratories
BH1578 lux ind: induces V. cholerae light production without autoinducers | V. cholerae BH1578 lux reporter, luminescence, 6 h | activation, % at 18.7 µM | actives 0.16% (n = 350,000); in the data active = activation mostly above about 9.7%, no sharp cut-off; inconclusive = no clear call, values can overlap the other calls; inactive = mostly below about 3.7%
BoNT-F LC inh: inhibitors of Botulinum neurotoxin F light chain protease; actives 0.22% (n = 360,000); AID 588497; inhibition, % at 10 µM; Multiplex microsphere protease cleavage assay, flow cytometry; in the data active = inhibition above about 35%, passing the limit was not always enough; inconclusive = no clear call, values can overlap the other calls; also: plate controls were buffer without enzyme for full effect and enzyme alone for no effect
Bead autofluor: counter-screen for toxin protease inhibitors: compound fluorescence; compound autofluorescence counterscreen, microsphere flow cytometry; hits give high values; fluorescence intensity (test concentration not listed); actives 3.1% (n = 360,000); in the data active = fluorescence intensity above about 16000; inconclusive = no clear call, values can overlap the other calls
BoNT-A LC inh2: inhibitors of Botulinum neurotoxin A light chain protease | inhibition, % at 10 µM | AID 588499 | actives 0.17% (n = 360,000) | multiplex microsphere protease substrate cleavage, flow cytometry; also: plate controls were buffer without enzyme for full effect and enzyme alone for no effect
MazEF act: MazEF (E. coli) toxin RNase activation; FAM/BHQ RNA-DNA oligo cleavage fluorescence, 5 h; actives 0.32% (n = 350,000); activation, % at 20 µM; in the data active = activation above about 50%
Anthrax LF inh2: blocks Bacillus anthracis lethal factor protease; P15917; multiplex microsphere protease cleavage assay, LF; inhibition, % at 10 µM; actives 0.12% (n = 360,000); AID 588501; also: plate controls were buffer without enzyme for full effect and enzyme alone for no effect
Numbers without * were called inactive; i = inactive; ? = inconclusive; . = no result shown. The list is not random: actives were taken first. Their share in the collection is about 3.9%. Rule as the data show it, unless noted: active = inhibition above about 30%; inconclusive = no clear call, values can overlap the other calls; inactive = below that.

SMILES	BH1578 lux ind	BoNT-F LC inh	Bead autofluor	BoNT-A LC inh2	MazEF act	Anthrax LF inh2
Cc1cccc(-c2cccc(NC(=O)C3CCCN(C(=O)c4csc(C)n4)C3)c2)c1 (centres undefined)	-1	6	4576	-1	-2	-3
CC(C)N(C)C1CCN(C(=O)Nc2ccc(Cl)cc2)CC1	0	-5	23132*	-3	-16	-6
O=C(Nc1cccc2cccnc12)c1cccnc1	0	7	18275*	6	5	-1
CCOC(=O)N1CCN(C(=O)c2cn(C)c(=O)c3c2c2ccccc2n3C)CC1	0	3	22295*	2	2	0
CCc1nc2ccc(C(=O)NCCCn3ccnc3)cn2c1N(CC)CCOC	-3	11	3583	0	.	-5
COC(=O)C1=C(C)N=C2SCCC(=O)N2C1c1cccs1 (centres undefined)	i	-5	3337	0	2	-5
COc1ccc(S(=O)(=O)NCc2cccs2)cc1	-1	-1	21782*	0	0	2
Cc1cc(C)cc(C(=O)O/N=C(\N)c2ccc(Br)cc2)c1	6	6	20148*	5	14	-12
O=C(O)c1cccc(Nc2nc(N3CCOCC3)nc(N3CCOCC3)n2)c1	0	-9	22856*	-6	-1	0
Cc1cc2nc3c(nc2cc1C)C1(C(=O)O)CCC3(C)C1(C)C (centres undefined)	1	3	4611	2	-3	0
COC(=O)c1ccccc1S(=O)(=O)Oc1ccc(-c2ccc(C(=O)O)cc2)cc1	i	37*	3745	-3	-3	-14
CCN(CC(=O)Nc1c(F)cccc1F)C(=O)/C=C/c1cn(Cc2ccccc2)nc1-c1cccnc1	-5	-4	7157	-1	-8	5
O=C(Oc1ccc(-c2cnc3ccccc3n2)cc1)c1ccco1	i	-4	20475*	-2	-8	1
Cc1c(Cl)cccc1NC(=O)CN1CCC(C(O)(c2ccccc2)c2ccccc2)CC1	0	-7	21085*	-4	-9	1
CCOC(=O)c1[nH]c2ccccc2c1NC(=O)c1nonc1C	i	3	21361*	?	0	-2
C(=C\c1ccccc1)/CSc1nnc(-c2ccccc2)n1Cc1ccco1	-1	1	23193*	1	-9	-2
C=C(C)C1CC=C(C)/C(=N/NC(=O)c2ccc(NC(=O)CC)cc2)C1 (centres undefined)	0	-8	17225*	?	2	0
CCN1CCCC1CNC(=O)c1cc2c(C)nc3ccccc3c2o1 (centres undefined)	-1	9	17361*	7	-8	-6
Cc1ccc(-c2nnn(CC(=O)N(Cc3cccs3)C(C(=O)NC(C)(C)C)c3ccco3)n2)o1 (centres undefined)	i	1	11019	-1	10	-3
C=CCn1c(C)cc(C(=O)CN2NS(=O)(=O)c3ccccc3C2=O)c1C	i	-7	5150	-2	57*	-5
CCC(Sc1nc2ccccc2c(=O)n1CCN1CCOCC1)C(=O)NCc1cccnc1 (centres undefined)	0	5	9881	0	4	-11
O=C1NC(=O)c2cc(NC(=O)C3CCCO3)ccc21 (centres undefined)	4	-1	22178*	?	-4	-4
Cc1cccc(C)c1-n1nnnc1C1(C)CCC(=O)N1CC(F)(F)F (centres undefined)	.	3	4076	-1	.	-3
Cc1cc(C)cc(Oc2nn[nH]n2)c1	0	-4	24301*	-1	1	1
COC(=O)c1cc(S(=O)(=O)NCc2cccs2)c[nH]1	-1	1	5372	1	7	0
SMILES	BH1578 lux ind	BoNT-F LC inh	Bead autofluor	BoNT-A LC inh2	MazEF act	Anthrax LF inh2
CCCCC1(C)NC(=S)N2N1C(=S)NC2(C)CCCC (centres undefined)	1	3	5097	1	-1	-5
O=C(CCN1C(=O)[C@@H]2Cc3ccccc3CN2C1=O)N[C@@H](Cc1ccccc1)C(=O)O	1	-4	5175	0	-7	3
COc1ccc(Cn2cc(CN3CC(N4CCN(CCN(C)C)CC4)CS3(=O)=O)nn2)cc1 (centres undefined)	.	2	5983	1	.	1
CCn1c(SCC(N)=O)nc2cc(S(=O)(=O)N3CCOCC3)ccc21	0	-1	3502	0	5	0
CCOC(=O)CC1C(=O)NCCN1C1CCCC1 (centres undefined)	0	0	4030	0	-2	-2
Cc1ccccc1SCC(=O)NCCCn1ccnc1	-10	1	4376	3	4	0
COc1cccc(N2C(=O)C(CC(=O)Nc3ccccc3)N(C3CCCCC3)C2=O)c1 (centres undefined)	-1	6	19391*	3	-2	-4
CCOC(=O)C1=C(CC)OC(N)=C(C#N)C1c1ccc(OC)cc1OC (centres undefined)	i	7	19947*	?	-4	1
O=C(O)C1CCCCC1C(=O)Nc1ccccc1Nc1ccccc1 (centres undefined)	i	-17	2585	3	8	3
Cn1c(=O)[nH]c(=O)c2c1nc(CN1CCN(c3cccc(Cl)c3)CC1)n2CCc1ccccc1	i	-9	16970*	-2	-5	-2
Cn1cccc1C(=O)OCC(=O)N1CCc2ccccc2C1	i	-2	2782	0	2	2
O=C1CCC(c2ccccc2)N1C(=O)c1cccnc1 (centres undefined)	0	1	23368*	-1	5	-2
COc1ccc(Cc2nnc(NC(=O)c3cccs3)s2)cc1OC	4	1	3924	0	1	-4
Cc1ccc(C2CC(=O)Nc3cc4c(cc32)OCO4)o1 (centres undefined)	-2	2	23026*	1	-6	-3
CCN1c2ccccc2NC2C1C(C(C)=O)C(=O)N2c1ccc(Cl)cc1 (centres undefined)	0	4	19587*	20	-16	9
O=C(c1ccc([N+](=O)[O-])cc1Cl)N1CCN(Cc2ccccc2)CC1	i	-6	3858	0	7	3
COC(=O)c1csc(-c2ccc(CO)o2)n1	.	3	6238	-1	.	-3
Cc1ccc2c(c1)CC1(CN2C)C(=O)NC(=O)N(c2cc(C)ccc2C)C1=O (centres undefined)	-6	3	22449*	1	-6	-1
N#Cc1c(NC(=O)CSc2ncn[nH]2)sc2c1CCCCC2	-2	-2	22487*	?	-5	-1
CCOC(=O)[C@]12CCCC=C1N(Cc1cccc3ccccc13)C(=O)[C@H](CC(=O)NCc1cccs1)C2	.	0	5109	0	.	-8
COc1ccc(-n2cc(C#N)c(=O)n(Cc3ccc(F)cc3)c2=O)cc1	0	-14	4811	-2	3	-11
CCN1CCN(c2nc3c(C)cccn3c(=O)c2/C=C(\C#N)S(=O)(=O)c2ccccc2)CC1	5	16	3217	2	11	3
CCCCC(=O)Nc1ccc(C(=O)N2CCC(C(=O)OCC)CC2)cc1	i	3	23061*	1	-3	2
